Compound activity from PubChem BioAssay.
TWEAK Fn14 block – TWEAK-Fn14 signaling inhibition; TWEAK-stimulated Fn14 reporter cells, luciferase luminescence, 8 h; inhibition, % at 10 µM; 360,000 compounds, 2% hits; AID 1159606; in the data active means inhibition above about 50%
HIF-2a inh – blocks HIF-2a reporter activity. 786-0 RCC cells HIF-2a reporter, luciferase luminescence, overnight. inhibition, % at 18.8 µM. 360,000 compounds, 0.72% hits;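 active means inhibition of the luminescence signal of 40% or more relative to plate controls, in a single-dose primary screen at 18.75 µM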
Peg3 promoter – Peg3 promoter activity inhibition | HeLa PEG-Prom luciferase reporter, luminescence, overnight | inhibition, % at 20 µM | 360,000 compounds, 1.7% hits;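 active means inhibition of at least 50% at 20 µM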
CF NFkB inh – cystic fibrosis NF-kB activation inhibition | AID 588850 | inhibition, % at 5 µM | 360,000 compounds, 0.86% hits | KKLEB NF-kB-GFP reporter, PAF-induced, GFP fluorescence overnight;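 active means at least 50% inhibition at 5 µM, scaled per plate between neutral and stimulator controls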;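 further: PAF is a Pseudomonas aeruginosa culture filtrate used as stimulus; plate controls were PAF-stimulated DMSO wells for no effect and unstimulated DMSO wells for full effect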
TROY NFkB inh – blocks TROY-dependent signaling in reporter cells | Q293 LMP1-TROYcd NF-kB luciferase reporter, 4 h | inhibition, % at 10 µM | 360,000 compounds, 0.98% hits | AID 1347056;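 active means compounds whose plate-normalised and pattern-corrected inhibition of the luciferase reporter signal at the single screening dose is 50% or more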
KKLEB tox – counter-screen for CF NF-kB inhibitors: cytotoxicity. KKLEB CF airway cells viability, ATPlite luminescence, overnight; stronger effect = lower value; cells stimulated with P. aeruginosa culture filtrate. activity change (cytotoxicity), % at 5 µM. 360,000 compounds, 0.36% hits. AID 602141;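 active means corrected activity change at or below -50% at 5 µM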
Numbers without * were called inactive; · = no result given. In the library only some 4% were active in any assay of this set; here they are far more common.

SMILES | TWEAK Fn14 block | HIF-2a inh | Peg3 promoter | CF NFkB inh | TROY NFkB inh | KKLEB tox
Cc1ccc(C(=O)Nc2cnc3ccccn3c2=O)cc1 | 27.3 | -185.2 | -209.1 | -9.9 | -30.5 | 0.0
CC(C)CC(N)c1csc(NC(=O)NCCc2ccccc2)n1 (configuration not stated) | -11.0 | 8.8 | 24.5 | -18.1 | 0.9 | 8.8
COc1ccccc1N(/N=C1\Sc2ccccc2C1=O)C(C)=O | 79.3* | -107.0 | -220.9 | -10.8 | 78.0* | 2.6
COc1ccc([N+](=O)[O-])cc1NC(=O)C(C)c1ccccc1 (configuration not stated) | -1.7 | 16.4 | 21.8 | 7.2 | 13.1 | -13.0
Cn1c(/C(C#N)=C/c2cccc(O)c2)nc2ccccc21 | 11.9 | -34.8 | -161.9 | -3.5 | -66.1 | 4.3
Cc1nn(CC(=O)NCCC2=CCCCC2)c(C)c1[N+](=O)[O-] | 12.5 | 13.0 | -8.8 | -6.8 | -2.0 | 2.6
CCOC(=O)c1cnc2ccccc2c1Nc1ccc2c(c1)OCCO2 | 91.9* | 32.2 | 21.2 | -15.0 | 77.0* | 10.5
Cc1cc(C)c(C#N)c(SCC(=O)Nc2ccccc2C(N)=O)n1 | 10.3 | -178.3 | -222.3 | -13.6 | 59.9* | -20.9
NC(Cc1ccccc1)c1csc(NC(=O)Nc2ccccc2Oc2ccccc2)n1 (configuration not stated) | 24.0 | 20.2 | 103.6* | 6.6 | 11.9 | -12.8
N#CCC(=O)N1CC2(CC(c3cccc(NC(=O)COc4ccc(Cl)cc4)c3)=NO2)C[C@@H]1C(N)=O (some centres not stated) | -2.6 | 2.9 | -3.6 | 3.6 | 11.8 | 7.3
COc1ccc(NC(=O)N2CCCC(c3nc(-c4ccc(C(C)C)cc4)no3)C2)cc1 (configuration not stated) | 59.4* | -34.1 | -59.9 | -23.1 | 68.9* | 5.2
COc1ccc(CCNC(=O)c2ccc(Cl)c(S(=O)(=O)N3CCCCCC3)c2)cc1 | 60.1* | 14.3 | 26.9 | 14.1 | 43.9 | -20.3
Cn1nc(-c2ccc(OCC(=O)Nc3ccccc3)cc2)c2ccccc2c1=O | 53.1* | -10.6 | 2.1 | -20.5 | 15.5 | -6.9
c1ccc(-c2cn3nc(-c4ccccc4)sc3n2)cc1 | 86.0* | -71.2 | 44.8 | -9.0 | 61.3* | -60.3*
COC(=O)c1[nH]c2ccccc2c1Sc1ccccc1 | -2.1 | 7.9 | 35.8 | -11.8 | 5.2 | -9.5
COc1ccc(CC(N)c2csc(NC(=O)Nc3ccccc3Oc3ccccc3)n2)cc1 (configuration not stated) | -9.0 | 4.4 | 97.5* | 19.9 | 16.4 | -16.1
COc1ccc(NC(=O)COC(=O)c2c3c(nc4ccccc24)CCCC3)cc1 | 58.7* | -18.7 | 34.0 | -10.1 | 42.2 | 13.4
CSCC[C@H](NC(=O)N1CCn2c1nc1ccccc12)C(=O)NCc1ccc(C)cc1 | 10.6 | 7.3 | 4.7 | 6.8 | 1.6 | 6.2
Cc1cc(C)nc(/N=C(\N)Nc2ccc(OCCC(C)C)cc2)n1 | -12.3 | 2.9 | 106.6* | -6.3 | 27.6 | 0.8
Cc1cc(C(=O)NNC(=O)CCCCC(=O)NNC(=O)c2cc(C)[nH]n2)n[nH]1 | 1.9 | 24.2 | -2.0 | 7.4 | -11.4 | -12.1
COc1ccc(CC(N)c2csc(NC(=O)CCc3ccccc3)n2)cc1 (configuration not stated) | 6.7 | -11.8 | 32.6 | -3.5 | 26.7 | -7.3
Brc1csc(C=Nc2ccc3c(c2)OCCOCCOCCOCCO3)c1 | -10.4 | -2.4 | -5.7 | -11.9 | 14.1 | -0.3
Nc1nc(N)nc(-c2ccc(Oc3ccccc3)cc2)n1 | -43.3 | -113.8 | -58.9 | 11.2 | -10.3 | -12.2
Cc1c2ccccc2cc[n+]1CCCS(=O)(=O)[O-] | 12.8 | 8.1 | -3.4 | 0.9 | 14.4 | 11.0
Nc1cccc2cc(-c3ccccc3)oc12 | -6.4 | -218.6 | -324.7 | -9.8 | -58.1 | -3.7
SMILES | TWEAK Fn14 block | HIF-2a inh | Peg3 promoter | CF NFkB inh | TROY NFkB inh | KKLEB tox
CCOc1cccc(C(=O)Nc2ccc(NC(=O)c3cc4ccccc4o3)c(OC)c2)c1 | -67.1 | 9.8 | 29.1 | 32.9 | -9.6 | 1.4
CC(/C=C1\SC(=S)N(CCC(=O)Nc2ccccc2O)C1=O)=C\c1ccccc1 | 3.6 | 2.6 | 25.3 | 25.0 | -1.8 | -5.2
CC(C)(C)c1ccc(OCCC(=O)NNC(=O)c2ccncc2)cc1 | 4.3 | -11.3 | -14.2 | -5.3 | -38.8 | -10.3
CSc1nc2ccc(NC(=O)c3ccc(F)c(F)c3)cc2s1 | -38.3 | -346.5 | -266.5 | -10.3 | -21.1 | 10.0
CC1(C)CC(=O)C(C=NCCCO)=C(O)C1 | 81.4* | -11.8 | 7.6 | 14.9 | -3.4 | -16.6
CCN(CC)S(=O)(=O)c1cccc2cc(C(=O)O)c(O)cc12 | 78.9* | 11.7 | 14.3 | -21.6 | · | 12.6
CCCCNc1c(-c2cccc(-c3ccc(OC)cc3)c2)nc2cc(C)ccn12 | 31.3 | -80.5 | 88.7* | 20.1 | 29.1 | -13.0
COc1ccc(-c2cc(C3CCN(c4ccc(C(C)=O)cc4[N+](=O)[O-])CC3)[nH]n2)cc1 | 71.3* | 5.3 | 24.5 | 7.5 | 73.5* | 9.5
COc1ccc(CC(=O)Nc2cccc(-c3nnc(-c4ccccc4)o3)c2)cc1OC | 102.2* | -297.4 | 100.3* | -18.2 | 69.2* | 0.1
CC(C)N1C(=O)S/C(=C/c2ccc3c(c2)n(C)c(=O)n3C)C1=O | -4.7 | -81.5 | -56.4 | -60.5 | -58.5 | 5.1
CC(C)C[C@@H](CSc1ccccc1)N1CCN(CC(C)C)CCC1=O | 8.3 | -253.7 | -211.8 | 3.3 | 18.1 | -3.9
COc1ccc(C(=O)OCC(=O)NCCc2ccc(F)cc2)cc1S(=O)(=O)N1CCOCC1 | -0.9 | 6.4 | -4.5 | -11.1 | 5.9 | 8.3
CCC(C)(C)c1ccc(OCCCC[n+]2cccc(C)c2)c(C(C)(C)CC)c1 | 76.9* | 31.9 | 100.8* | 60.1* | 48.4 | -48.3
CC/C(=N\Nc1ccc([N+](=O)[O-])cc1[N+](=O)[O-])c1ccc(O)cc1 | -20.7 | -2.6 | 24.7 | -14.7 | 17.9 | -6.8
COCCNC(=O)c1cccc(OC2CCN(Cc3ccc(Cl)c(F)c3)CC2)c1 | 17.2 | 14.4 | 18.3 | -10.7 | 2.7 | 2.5
N#Cc1ccc(Oc2nc(C#N)cc(-c3ccccc3)n2)cc1 | 39.0 | 10.7 | 2.1 | -4.0 | 29.0 | 5.6
O=C(OCn1ncc(Br)c(Br)c1=O)c1ccc(F)cc1 | 102.3* | 92.6* | 108.9* | 93.4* | 83.4* | -103.6*
